{
  "source": "PubChem BioAssay (EPA / NIEHS)",
  "key": {"[1]": {"molecular_target": "Retinoic acid receptor RXR-alpha (Homo sapiens) (UniProt P19793)", "sequence (P19793 whole entry, looked up, the tested form may be a part)": "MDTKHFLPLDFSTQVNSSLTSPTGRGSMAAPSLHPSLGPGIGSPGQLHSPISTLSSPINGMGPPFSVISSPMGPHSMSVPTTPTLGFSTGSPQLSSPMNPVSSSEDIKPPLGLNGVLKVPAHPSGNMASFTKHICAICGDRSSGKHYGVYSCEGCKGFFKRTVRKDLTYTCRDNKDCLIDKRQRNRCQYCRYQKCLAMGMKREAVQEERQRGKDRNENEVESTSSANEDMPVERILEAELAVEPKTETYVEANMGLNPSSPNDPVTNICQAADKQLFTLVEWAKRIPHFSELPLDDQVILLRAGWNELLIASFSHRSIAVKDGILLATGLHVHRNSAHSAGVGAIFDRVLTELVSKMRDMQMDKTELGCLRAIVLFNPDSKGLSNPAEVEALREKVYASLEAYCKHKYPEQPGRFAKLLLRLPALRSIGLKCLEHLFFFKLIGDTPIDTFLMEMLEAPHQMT", "test": "ATG_RXRa_TRANS: Attagene TRANS-FACTORIAL HepG2 Assay for human Retinoid X Receptor alpha (RXRa) (AID 2283012)", "summary_of_the_method": "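Measures exogenous chimeric NR-GAL4 activity in transfected HepG2 liver cells after 24 h of dosing. Induced reporter mRNA was detected by RT-PCR with capillary electrophoresis, and gain of signal was analysed against DMSO.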"}, "[2]": {"molecular_target": "human RAR-related Orphan Receptor gamma (RORg), RORC (gene 6097) (UniProt P51449)", "sequence (P51449 whole entry, looked up, the tested form may be a part)": "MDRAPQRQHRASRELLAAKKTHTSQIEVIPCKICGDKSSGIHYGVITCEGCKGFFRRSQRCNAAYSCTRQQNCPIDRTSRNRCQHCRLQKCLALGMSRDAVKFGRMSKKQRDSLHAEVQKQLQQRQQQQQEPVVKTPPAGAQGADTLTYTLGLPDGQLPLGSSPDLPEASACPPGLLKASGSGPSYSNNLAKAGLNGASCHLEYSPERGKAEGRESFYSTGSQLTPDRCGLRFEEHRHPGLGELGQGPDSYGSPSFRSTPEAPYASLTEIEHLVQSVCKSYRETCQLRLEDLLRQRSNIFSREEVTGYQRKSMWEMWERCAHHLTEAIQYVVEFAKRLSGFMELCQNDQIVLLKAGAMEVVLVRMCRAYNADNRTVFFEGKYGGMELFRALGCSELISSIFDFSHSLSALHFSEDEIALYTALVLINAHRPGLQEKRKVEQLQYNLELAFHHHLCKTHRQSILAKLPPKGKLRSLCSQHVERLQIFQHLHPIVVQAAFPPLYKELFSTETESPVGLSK", "test": "ATG_RORg_TRANS: Attagene TRANS-FACTORIAL HepG2 Assay for human RAR-related Orphan Receptor gamma (RORg) (AID 2283011)", "summary_of_the_method": "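HepG2 cells transiently transfected with GAL4-UAS reporter units and chimeric RORg-Gal4 construct; after 24 h chemical exposure, reporter mRNA measured by RT-PCR with fluorescent capillary electrophoresis, gain of signal fitted against DMSO.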"}, "[3]": {"read-out": "E-selectin (Homo sapiens) (UniProt P16581)", "test": "BSK_3C_Eselectin: BioMAP Diversity Plus: 3C Assay for Eselectin Biomarker Activity (AID 2283015; active = hit-call score of the fitted dose curve at least 0.9, where 1 is the maximum; inactive = score below 0.9)", "settings": "primary human endothelial cells (HUVEC); actives raise or lower the signal", "summary_of_the_method": "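Primary human umbilical vein endothelial cells (3C system), read 24 h after compound addition; E-selectin measured by ELISA. Bidirectional curve fitting against DMSO baseline; cytotoxicity by parallel SRB total-protein staining.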"}, "[4]": {"read-out": "Interleukin-1 alpha (IL1a), IL1A (gene 3552)", "test": "BSK_BE3C_IL1a: BioMAP Diversity Plus: BE3C Assay for Interleukin-1 alpha (IL1a) Biomarker Activity (AID 2283016; active = hit-call score of the fitted dose curve at least 0.9, where 1 is the maximum; inactive = score below 0.9)", "settings": "primary human bronchial epithelial cells; actives raise or lower the signal", "summary_of_the_method": "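Signal from IL-1a ELISA, taken 24 h after chemical dosing of human bronchial epithelial cells, is compared with DMSO as baseline using bidirectional curve fitting.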"}, "[5]": {"read-out": "Monocyte Chemoattractant Protein-1 (MCP1), CCL2 (gene 6347)", "test": "BSK_3C_MCP1: BioMAP Diversity Plus: 3C Assay for Monocyte Chemoattractant Protein-1 (MCP1) Biomarker Activity (AID 2283017; active = hit-call score of the fitted dose curve at least 0.9, where 1 is the maximum; inactive = score below 0.9)", "settings": "primary human endothelial cells (HUVEC); actives raise or lower the signal", "summary_of_the_method": "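Human umbilical vein endothelial cells (3C system) exposed to chemicals for 24 h; MCP-1 quantified by ELISA against the DMSO baseline with bidirectional fitting, and parallel SRB staining used to assess cytotoxicity.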"}, "[6]": {"read-out": "Monocyte Chemoattractant Protein-1 (MCP1), CCL2 (gene 6347)", "test": "BSK_4H_MCP1: BioMAP Diversity Plus: 4H Assay for Monocyte Chemoattractant Protein-1 (MCP1) Biomarker Activity (AID 2283018; active = hit-call score of the fitted dose curve at least 0.9, where 1 is the maximum; inactive = score below 0.9)", "settings": "primary human endothelial cells (HUVEC); actives raise or lower the signal", "summary_of_the_method": "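Endothelial cells from umbilical vein were treated with test chemical, then after 24 h MCP-1 levels were quantified by ELISA; endpoint values came from bidirectional fitting with DMSO as baseline of activity.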"}, "[7]": {"read-out": "Human Leukocyte Antigen - DR isotype (HLADR), HLA-DRA (gene 3122)", "test": "BSK_3C_HLADR: BioMAP Diversity Plus: 3C Assay for Human Leukocyte Antigen - DR isotype (HLADR) Biomarker Activity (AID 2283019; active = hit-call score of the fitted dose curve at least 0.9, where 1 is the maximum; inactive = score below 0.9)", "settings": "primary human endothelial cells (HUVEC); actives raise or lower the signal", "summary_of_the_method": "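HUVEC monoculture, HLA-DR measured by ELISA 24 h after chemical dosing. Fitted bidirectionally against DMSO baseline; parallel SRB staining assessed cytotoxicity, with 3C proliferation read by SRB at 48 h.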"}, "[8]": {"read-out": "Interleukin-8 (IL8), CXCL8 (gene 3576)", "test": "BSK_3C_IL8: BioMAP Diversity Plus: 3C Assay for Interleukin-8 (IL8) Biomarker Activity (AID 2283020; active = hit-call score of the fitted dose curve at least 0.9, where 1 is the maximum; inactive = score below 0.9)", "settings": "primary human endothelial cells (HUVEC); actives raise or lower the signal", "summary_of_the_method": "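Endothelial primary cells of human umbilical vein origin are dosed with chemical; after 24 h the IL-8 biomarker is measured by ELISA, and concentration–response is fitted in both directions versus DMSO.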"}, "[9]": {"molecular_target": "human Retinoid X Receptor beta (RXRb), RXRB (gene 6257) (UniProt P28702)", "sequence (P28702 whole entry, looked up, the tested form may be a part)": "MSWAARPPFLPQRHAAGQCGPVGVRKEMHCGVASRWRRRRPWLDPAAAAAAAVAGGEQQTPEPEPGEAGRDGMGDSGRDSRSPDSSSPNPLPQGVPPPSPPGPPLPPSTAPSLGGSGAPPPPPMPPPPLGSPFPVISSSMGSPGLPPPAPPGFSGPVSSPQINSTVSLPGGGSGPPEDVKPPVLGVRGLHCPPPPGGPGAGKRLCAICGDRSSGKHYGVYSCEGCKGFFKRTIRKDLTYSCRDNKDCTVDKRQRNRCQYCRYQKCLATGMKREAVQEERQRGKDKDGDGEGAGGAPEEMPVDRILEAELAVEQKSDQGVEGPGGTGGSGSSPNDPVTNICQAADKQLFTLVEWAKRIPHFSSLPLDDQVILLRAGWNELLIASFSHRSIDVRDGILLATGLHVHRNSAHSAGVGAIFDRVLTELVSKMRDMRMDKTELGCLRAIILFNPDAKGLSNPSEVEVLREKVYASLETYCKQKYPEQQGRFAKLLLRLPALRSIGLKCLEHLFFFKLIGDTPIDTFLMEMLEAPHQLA", "test": "ATG_RXRb_TRANS: Attagene TRANS-FACTORIAL HepG2 Assay for human Retinoid X Receptor beta (RXRb) (AID 2283013)", "summary_of_the_method": "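Chimeric receptor-Gal4 activity was assessed in transiently transfected human HepG2 cells after 24 h exposure. Transcripts from GAL4-UAS reporters were quantified by fluorescent RT-PCR and capillary electrophoresis, with DMSO as negative control and baseline.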"}, "[10]": {"molecular_target": "human Thyroid Receptor alpha (THRa1), THRA (gene 7067) (UniProt P10827)", "sequence (P10827 whole entry, looked up, the tested form may be a part)": "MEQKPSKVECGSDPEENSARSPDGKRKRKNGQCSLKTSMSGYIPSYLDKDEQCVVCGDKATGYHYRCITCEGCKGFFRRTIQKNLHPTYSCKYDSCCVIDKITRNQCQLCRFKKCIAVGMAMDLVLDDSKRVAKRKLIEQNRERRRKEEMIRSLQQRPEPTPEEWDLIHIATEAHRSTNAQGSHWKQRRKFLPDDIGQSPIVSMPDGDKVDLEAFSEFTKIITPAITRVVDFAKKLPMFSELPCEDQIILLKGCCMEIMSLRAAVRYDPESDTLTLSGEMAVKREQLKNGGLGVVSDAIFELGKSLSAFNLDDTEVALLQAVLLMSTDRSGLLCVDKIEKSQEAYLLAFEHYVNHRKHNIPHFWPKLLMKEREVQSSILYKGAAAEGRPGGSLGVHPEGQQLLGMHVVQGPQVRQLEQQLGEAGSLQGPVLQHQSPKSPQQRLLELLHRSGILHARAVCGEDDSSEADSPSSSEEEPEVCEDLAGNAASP", "test": "ATG_THRa1_TRANS: Attagene TRANS-FACTORIAL HepG2 Assay for human Thyroid Receptor alpha (THRa1) (AID 2283014)", "summary_of_the_method": "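HepG2 cells transiently transfected with chimeric NR-Gal4 and GAL4-UAS reporter units, dosed 24 h. Reporter mRNA quantified by RT-PCR, fluorescent labeling, HpaI digestion and capillary electrophoresis; gain-of-signal fit versus DMSO.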"}},
  "note": "Records with an inconclusive call do not appear. The source made the active and inactive calls. Rule for the calls, unless noted: active = hit-call score of the fitted dose curve at least 0.9, where 1 is the maximum; inconclusive = response in the unintended direction; inactive = score below 0.9.",
  "data": [
    {"smiles": "Cc1c(OCC(F)(F)F)ccnc1CS(=O)c1nc2ccccc2[nH]1", "note": "(configuration not stated)", "values": [
      {"measurement": "outcome", "setting": "[1]", "value": "inactive"}
    ]},
    {"smiles": "CN1CCOCC1", "values": [
      {"measurement": "outcome", "setting": "[1]", "value": "inactive"}
    ]},
    {"smiles": "COC(=O)c1ccc(OC)cc1", "values": [
      {"measurement": "outcome", "setting": "[1]", "value": "inactive"}
    ]},
    {"smiles": "COC(C)(C)CCCC(C)CC=O", "note": "(configuration not stated)", "values": [
      {"measurement": "outcome", "setting": "[1]", "value": "inactive"}
    ]},
    {"smiles": "CCN(CC)C(=O)N(CC)CC", "values": [
      {"measurement": "outcome", "setting": "[2]", "value": "inactive"},
      {"measurement": "outcome", "setting": "[3]", "value": "inactive"},
      {"measurement": "outcome", "setting": "[4]", "value": "inactive"},
      {"measurement": "outcome", "setting": "[5]", "value": "inactive"},
      {"measurement": "outcome", "setting": "[6]", "value": "inactive"},
      {"measurement": "outcome", "setting": "[7]", "value": "inactive"},
      {"measurement": "outcome", "setting": "[8]", "value": "inactive"}
    ]},
    {"smiles": "CCCCCCCCCCCCCCN(CCO)CCO", "values": [
      {"measurement": "outcome", "setting": "[1]", "value": "inactive"}
    ]},
    {"smiles": "CCCCCc1ccco1", "values": [
      {"measurement": "outcome", "setting": "[1]", "value": "inactive"}
    ]},
    {"smiles": "CCCCCCC(C)Nc1ccc(Nc2ccccc2)cc1", "note": "(configuration not stated)", "values": [
      {"measurement": "AC50", "setting": "[1]", "value": "34.4 µM (active)"}
    ]},
    {"smiles": "CC(C)NCC(O)COc1ccc(CC(N)=O)cc1", "note": "(configuration not stated)", "values": [
      {"measurement": "outcome", "setting": "[1]", "value": "inactive"},
      {"measurement": "outcome", "setting": "[9]", "value": "inactive"}
    ]},
    {"smiles": "O=c1[nH]c(=O)c2cn[nH]c2[nH]1", "values": [
      {"measurement": "outcome", "setting": "[1]", "value": "inactive"}
    ]},
    {"smiles": "Cc1cc(CCC(=O)OCCOCCOCCOC(=O)CCc2cc(C)c(O)c(C(C)(C)C)c2)cc(C(C)(C)C)c1O", "values": [
      {"measurement": "outcome", "setting": "[2]", "value": "inactive"},
      {"measurement": "outcome", "setting": "[10]", "value": "inactive"},
      {"measurement": "outcome", "setting": "[3]", "value": "inactive"},
      {"measurement": "outcome", "setting": "[4]", "value": "inactive"},
      {"measurement": "AC50", "setting": "[5]", "value": "17.8 µM (active)"},
      {"measurement": "AC50", "setting": "[6]", "value": "17.8 µM (active)"},
      {"measurement": "AC50", "setting": "[7]", "value": "17.8 µM (active)"},
      {"measurement": "AC50", "setting": "[8]", "value": "32.3 µM (active)"}
    ]},
    {"smiles": "c1ccc(CN(Cc2ccccc2)Cc2ccccc2)cc1", "values": [
      {"measurement": "outcome", "setting": "[1]", "value": "inactive"}
    ]},
    {"smiles": "CN(C)c1ccncc1", "values": [
      {"measurement": "outcome", "setting": "[1]", "value": "inactive"}
    ]},
    {"smiles": "CCCC(C)C(O)CC", "note": "(configuration not stated)", "values": [
      {"measurement": "outcome", "setting": "[1]", "value": "inactive"}
    ]},
    {"smiles": "Cc1[nH]c(=O)c(C#N)cc1-c1ccncc1", "values": [
      {"measurement": "outcome", "setting": "[2]", "value": "inactive"},
      {"measurement": "outcome", "setting": "[10]", "value": "inactive"}
    ]},
    {"smiles": "Cc1ncc[nH]1", "values": [
      {"measurement": "outcome", "setting": "[1]", "value": "inactive"}
    ]},
    {"smiles": "COS(=O)(=O)O", "values": [
      {"measurement": "outcome", "setting": "[1]", "value": "inactive"}
    ]},
    {"smiles": "CC(=O)O[C@@H]1CC2CCC1(C)C2(C)C", "note": "(some centres not stated)", "values": [
      {"measurement": "outcome", "setting": "[1]", "value": "inactive"}
    ]},
    {"smiles": "C=C(C)C(=O)OCCOCCOCCOCCOC(=O)C(=C)C", "values": [
      {"measurement": "outcome", "setting": "[2]", "value": "inactive"},
      {"measurement": "outcome", "setting": "[3]", "value": "inactive"},
      {"measurement": "outcome", "setting": "[4]", "value": "inactive"},
      {"measurement": "outcome", "setting": "[5]", "value": "inactive"},
      {"measurement": "outcome", "setting": "[6]", "value": "inactive"},
      {"measurement": "outcome", "setting": "[7]", "value": "inactive"},
      {"measurement": "outcome", "setting": "[8]", "value": "inactive"}
    ]},
    {"smiles": "O=C(O)CCCCCCCCC(=O)O", "values": [
      {"measurement": "outcome", "setting": "[1]", "value": "inactive"}
    ]},
    {"smiles": "C=C1CC[C@H](O)C/C1=C/C=C1\\CCC[C@]2(C)[C@@H]([C@H](C)/C=C/[C@H](C)C(C)C)CC[C@@H]12", "values": [
      {"measurement": "outcome", "setting": "[1]", "value": "inactive"}
    ]}
  ]
}
